# Reference: PubChem BioAssay (NCATS)
# Inconclusive results are not listed. Entries that show only a call come without a potency. A number with no mark means an inactive call. Calls of active or inactive are those of the source. The call rests on the fitted dose curve; in most records, active means well fitted curve in the direction sought with a large enough effect; inconclusive means small, poorly fitted or top-dose-only effect, or another doubt; inactive means no such curve, though single readings can be large; an effect the other way counts as inactive or inconclusive.
# Tests used:
# [1] = target: Aldehyde dehydrogenase, mitochondrial (Homo sapiens) (UniProt P05091); experiment: qHTS for Inhibitors of the Aldehyde Dehydrogenase Family (ALDH2) Primary screen (AID 2061308); further: nearly all actives have a fitted effect of over 55% in size
# [2] = target: Retinaldehyde dehydrogenase 3 (Homo sapiens) (UniProt P47895); experiment: qHTS for Inhibitors of the Aldehyde Dehydrogenase Family (ALDH1A3) Primary screen (AID 2061315)
# [3] = target: Retinal dehydrogenase 2 (Homo sapiens) (UniProt O94788); experiment: qHTS for Inhibitors of the Aldehyde Dehydrogenase Family (ALDH1A2) Confirmation screens (AID 2061314); further: potency means the concentration at half of the fitted maximal effect; nearly all actives have a fitted effect of over 65% in size
# [4] = BET inhibitor-based combinations targeting novel dependencies in MECOM-rearranged (r) AML: SET-2 cell line (AID 2202231); conditions: SET-2 AML cells viability, CellTiter-Glo luminescence, 48 h; viability: hits give low values, series mostly up to about 46 µM; further: nearly all actives have a fitted effect of over 35% in size
# How it was run: (§1)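 Cells were plated at 500 per well and exposed to an 11-point dose series of each drug for 48 hr. Viability was measured by CellTiter-Glo luminescence, normalized to DMSO and empty-well controls, and summarized as AUC and per-cell-line Z-AUC.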
# [5] = BET inhibitor-based combinations targeting novel dependencies in MECOM-rearranged (r) AML: MV-4-11 cell line (AID 2202233); further: nearly all actives have a fitted effect of over 45% in size; further: potency means the concentration at half of the fitted maximal effect
# How it was run: (§2)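 Activity is given as area under the curve and as Z-AUC, mean-centred within each cell line. It comes from 11-point dose curves normalized to DMSO and empty wells. CellTiter-Glo luminescence was read after 48 hr drug exposure of 500 cells/well.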
# [6] = BET inhibitor-based combinations targeting novel dependencies in MECOM-rearranged (r) AML: HNT-34 cell line (AID 2202234); further: nearly all actives have a fitted effect of over 35% in size; further: potency means the concentration at half of the fitted maximal effect
# How it was run: as §2
# [7] = BET inhibitor-based combinations targeting novel dependencies in MECOM-rearranged (r) AML: AML-191 cell line (AID 2202236; further: nearly all actives have a fitted effect of over 35% in size)
# How it was run: as §1
# [8] = BET inhibitor-based combinations targeting novel dependencies in MECOM-rearranged (r) AML: OCI-AML3 cell line (AID 2202232); conditions: Potency: OCI-AML3 viability; further: nearly all actives have a fitted effect of over 35% in size; further: potency means the concentration at half of the fitted maximal effect
# How it was run: as §1
# [9] = BET inhibitor-based combinations targeting novel dependencies in MECOM-rearranged (r) AML: UCSD-AML1 cell line (AID 2202235); further: nearly all actives have a fitted effect of over 40% in size; further: potency means the concentration at half of the fitted maximal effect
# How it was run: as §2
# [10] = BET inhibitor-based combinations targeting novel dependencies in MECOM-rearranged (r) AML: AML-194 cell line (AID 2202237; further: nearly all actives have a fitted effect of over 40% in size)
# How it was run: as §1
structure (smiles),measurement,setting,value
Cc1cc(-c2nnc3n2CCCCC3)c(C)n1-c1ccc(C(C)(C)C)cc1,Potency,[1],inactive
same,Potency,[2],inactive
C[C@H]1CC[C@@H]2[C@@H](C)[C@H]3[C@H](C[C@H]4[C@@H]5CC=C6CC(O[C@@H]7O[C@H](CO)[C@@H](O)[C@H](O[C@@H]8O[C@H](CO)[C@@H](O)[C@H](O)[C@H]8O)[C@@H]7O[C@@H]7O[C@@H](C)[C@H](O)[C@@H](O)[C@H]7O)CC[C@]6(C)[C@H]5CC[C@]34C)N2C1 (some centres undefined),Potency,[1],inactive
same,Potency,[2],inactive
CCOc1ccc(CCNC(=O)c2cc3cccnc3n2Cc2cccc(C)c2)cc1OCC,Potency,[1],inactive
same,Potency,[2],inactive
CC(=O)O[C@H]1CC[C@H]2[C@@H]3CC[C@H]4CC(=O)C=C(C)[C@]4(C)[C@H]3CC[C@]12C,Potency,[1],inactive
same,Potency,[2],inactive
Cc1[nH]c2ccccc2c1P(=S)(c1ccccc1)c1ccccc1,Potency,[1],inactive
same,Potency,[2],inactive
CC1=C(C(=O)Nc2nncs2)C(c2nn(C)cc2Cl)N=C(Nc2nc3ccccc3o2)N1 (centres undefined),Potency,[1],inactive
same,Potency,[2],inactive
C=C1C(=O)CC2OC2(C)CC2OC(=O)C(=C)C2C(O)C1OC(=O)/C(C)=C\C (centres undefined),Potency,[1],inactive
same,Potency,[2],inactive
CCC1CN2CCC3(C(=O)Nc4cccc(O)c43)C2CC1/C(=C/OC)C(=O)OC (centres undefined),Potency,[1],inactive
same,Potency,[2],inactive
C[C@H]1O[C@@H](O[C@H]2CC[C@]3(C=O)C4CC[C@]5(C)[C@@H](C6=CC(=O)OC6)CC[C@]5(O)[C@@H]4CC[C@]3(O)C2)C[C@@H](O)[C@@H]1O (some centres undefined),Potency,[1],inactive
same,Potency,[2],inactive
C[C@H]1O[C@@H](O[C@H]2C[C@@H](O)[C@]3(CO)C4C(CC[C@]3(O)C2)[C@@]2(O)CC[C@H](C3=CC(=O)OC3)[C@@]2(C)C[C@H]4O)[C@@H](O)[C@@H](O)[C@H]1O (some centres undefined),Potency,[1],inactive
same,Potency,[2],inactive
COC1C(O)C(OC2CCC3(C=O)C(CCC4C3CCC3(C)C(C5=CC(=O)OC5)CCC43O)C2)OC(C)C1OC1OC(CO)C(O)C(O)C1O (centres undefined),Potency,[1],inactive
same,Potency,[2],inactive
COC(=O)c1nc(-c2cccc3ccccc23)oc1OC,Potency,[1],inactive
same,Potency,[2],inactive
C=C1[C@@H](C)C2[C@H](Cc3ccccc3)NC(=O)[C@@]23C(/C=C/C[C@H](C)C[C@@](C)(O)/C=C/[C@@H]3OC(C)=O)[C@@H]1O (some centres undefined),Potency,[1],inactive
same,Potency,[2],inactive
COC(=O)C1(C)CCC(=O)C2(C)c3c(O)cc(C(C)C)cc3C(O)C(OC(C)=O)C12 (centres undefined),Potency,[1],inactive
same,Potency,[2],inactive
C#CCO[C@H]1CN2CCC1CC2,Potency,[1],inactive
same,Potency,[2],inactive
N#Cc1ccc(NC(=O)Nc2nnc(-c3ccncc3)s2)cc1Br,Potency,[1],inactive
same,Potency,[2],inactive
Cn1cc(Br)c(C2N=C(Nc3nc4ccccc4o3)NC3=C2C(=O)CCC3)n1 (centres undefined),Potency,[1],inactive
same,Potency,[2],inactive
CCOc1ccc(CCNC(=O)c2cc3sccc3n2CCN(C)C)cc1OCC,Potency,[1],inactive
same,Potency,[2],inactive
CO[C@H]1C[C@H](O[C@H]2CC[C@]3(CO)[C@H]4CC[C@]5(C)[C@@H](C6=CC(=O)OC6)CC[C@]5(O)[C@@H]4CC[C@]3(O)C2)O[C@H](C)[C@H]1O,Potency,[1],inactive
same,Potency,[2],inactive
Cn1cc(Cl)c(C2N=C(Nc3nc4ccccc4o3)NC3=C2C(=O)CCC3)n1 (centres undefined),Potency,[1],inactive
same,Potency,[2],inactive
CCc1nn2c(=O)c(C)c(N3CCNCC3)nc2s1,Potency,[1],inactive
same,Potency,[2],inactive
C[C@@H](CN1CCC(n2c(=O)[nH]c3cc(Br)ccc32)CC1)NC(=O)[C@@H]1C[C@H]1c1ccccc1,Potency,[1],inactive
same,Potency,[2],inactive
CCOc1ccc(CCNC(=O)c2cc3sccc3n2Cc2ccc(F)cc2F)cc1OCC,Potency,[1],inactive
same,Potency,[2],inactive
CCC(C)(C#N)O[C@@H]1O[C@H](CO)[C@@H](O)[C@H](O)[C@H]1O (some centres undefined),Potency,[1],inactive
same,Potency,[2],inactive
C=C1[C@@H](O)[C@]2(O)OC[C@]34C2[C@]2(C)C(C[C@H]3OC(=O)[C@H](O)[C@@]14O)C(C)=CC(=O)[C@H]2O (some centres undefined),Potency,[1],inactive
same,Potency,[2],inactive
C/C=C(/C)C(=O)O[C@H]1[C@@H]2[C@H](C)C(=O)O[C@@H]2C[C@@H](C)[C@@H]2C=CC(=O)[C@]21C,Potency,[1],inactive
same,Potency,[2],inactive
O=C(Nc1nnc(-c2cccs2)o1)c1ccc(Cl)cc1,Potency,[1],inactive
same,Potency,[2],inactive
CC1=CC2/C=C(\C)CCCC(O)/C=C/C(=O)OC23C(=O)NC(CC(C)C)C3C1C (centres undefined),Potency,[1],inactive
same,Potency,[2],inactive
[Cl][Pt].[NH2-].[NH2-].c1ccncc1,Potency,[3],17.9 µM (active)
COc1ccc(-n2c(C)cc(-c3nnc4n3CCCCC4)c2C)cc1,Potency,[3],12.7 µM (active)
COc1cc(C)[nH]c(=O)c1CNC(=O)c1c(C)n([C@H](C)C2CCN(CC(F)(F)F)CC2)c2ccccc12,viability,[4],101%
same,Potency,[5],inactive
same,Potency,[6],inactive
same,Potency,[7],inactive
CC1(C)CC[C@]2(NC(=O)C(C)(F)F)CC[C@]3(C)[C@H](C(=O)C=C4[C@@]5(C)C=C(C#N)C(=O)C(C)(C)[C@@H]5CC[C@]43C)[C@@H]2C1,Potency,[5],1.18 µM (active)
same,Potency,[6],1.66 µM (active)
O=C(NCCCNc1nc(Nc2ccc(N3CCOCC3)cc2)ncc1C1CC1)C1CCC1,Potency,[8],14.8 µM (active)
same,Potency,[5],0.372 µM (active)
same,Potency,[6],13.2 µM (active)
same,Potency,[9],9.34 µM (active)
Cn1c(COP(=O)(NCCBr)NCCBr)cnc1[N+](=O)[O-],viability,[4],123%
same,Potency,[6],inactive
same,Potency,[9],inactive
same,Potency,[10],inactive
CN(C)[C@@H]1C(=O)C(C(N)=O)=C(O)[C@@]2(O)C(=O)C3=C(O)c4c(O)cccc4[C@@](C)(O)[C@H]3[C@H](O)[C@@H]12,Potency,[8],inactive
same,Potency,[5],inactive
same,Potency,[7],inactive
same,Potency,[10],inactive
C[C@]12CCC(=O)C(O)=C1CC[C@@H]1[C@@H]2CC[C@]2(C)C(=O)CC[C@@H]12,Potency,[8],inactive
same,Potency,[6],inactive
same,Potency,[7],inactive
C[C@]12COC(=O)C[C@@H]1CC[C@@H]1[C@@H]2CC[C@@]2(C)[C@H]1CC[C@]2(C)O,Potency,[9],inactive
same,Potency,[7],inactive
CO/C1=C/C(C)=C\[C@@H](C)[C@@H](O)[C@@H](C)C/C(C)=C\C=C/[C@H](OC)[C@@H]([C@@H](C)[C@@H](O)[C@H](C)[C@@]2(O)C[C@@H](O)[C@H](C)[C@@H](C(C)C)O2)OC1=O,Potency,[8],0.124 µM (active)
same,Potency,[6],0.0879 µM (active)
same,Potency,[9],inactive
